According to the supplement of paper PMC12494721:
Counter-ions that a name gives are not always drawn.

What was measured:
Conditions in all cases: incubation time: 27 h, anaerobic, 37 °C;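 for the amine columns active = adjusted P below 0.05 in both replicates with a change the same way and a mean fold change under 0.8 or over 1.25; inactive = the rest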
[1] = system: Clostridium sporogenes DSM 1664; assay: growth (OD595) fold change vs plate DMSO controls (fold change (ratio)); higher = more growth
Outline: (§1)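 The 96-well mGAM cultures had been kept anaerobic for 27 h at 37 °C before being shaken and read at 595 nm. Blank subtraction, compound background correction with 20 µM compound solutions in water, and a calibration factor of 5 turned the readings into OD. Growth is given as the fold change versus the median of plate DMSO controls. Fold changes above 1.5 were set to NA, and the values are means of 2 biological replicates.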

Escherichia coli IAI1 [2] = assay: as above
Outline: as §1

[3] = system: Klebsiella aerogenes DSM 30053; assay: as above
Outline: as §1

[4] = system: Ruminococcus gnavus DSM 108212; assay: as above
Outline: as §1

[5] = system: Klebsiella aerogenes DSM 30053; assay: fold change of Histamine concentration vs plate DMSO controls (fold change (ratio)); higher = more amine produced, active = hit call of the paper (significant change in both replicates, either direction)
Outline: (§2)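 Amines were quantified by LC–triple-quadrupole MS in dynamic MRM mode against external calibration curves, with drift correction within each batch. The samples were whole anaerobic mGAM cultures of four gut bacterial strains, grown for 27 h at 37 °C in 80 µL wells and extracted with cold acetonitrile/methanol with 0.1% formic acid, then centrifuged. Values are reported as fold change over DMSO controls on the same plate. The mean of 2 biological replicates is given.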

[6] = system: Clostridium sporogenes DSM 1664; assay: fold change of Tryptamine concentration vs plate DMSO controls (fold change (ratio)); higher = more amine produced, active = hit call of the paper (significant change in both replicates, either direction)
Outline: as §2

[7] = system: Ruminococcus gnavus DSM 108212; assay: as above
Outline: as §2

Escherichia coli IAI1 [8] = assay: fold change of Putrescine concentration vs plate DMSO controls (fold change (ratio)); higher = more amine produced, active = hit call of the paper (significant change in both replicates, either direction)
Outline: as §2

[9] = system: Klebsiella aerogenes DSM 30053; assay: as above
Outline: as §2

Escherichia coli IAI1 [10] = assay: fold change of Cadaverine concentration vs plate DMSO controls (fold change (ratio)); higher = more amine produced, active = hit call of the paper (significant change in both replicates, either direction)
Outline: as §2

[11] = system: Klebsiella aerogenes DSM 30053; assay: as above
Outline: as §2

[12] = system: Ruminococcus gnavus DSM 108212; assay: fold change of 2-Phenylethylamine concentration vs plate DMSO controls (fold change (ratio)); higher = more amine produced, active = hit call of the paper (significant change in both replicates, either direction)
Outline: as §2

Row | SMILES | growth [1] | growth (Escherichia coli IAI1 [2]) | growth [3] | growth [4] | fold change of Histamine concentration [5] | fold change of Tryptamine concentration [6] | fold change of Tryptamine concentration [7] | fold change of Putrescine concentration (Escherichia coli IAI1 [8]) | fold change of Putrescine concentration [9] | fold change of Cadaverine concentration (Escherichia coli IAI1 [10]) | fold change of Cadaverine concentration [11] | fold change of 2-Phenylethylamine concentration [12]
1 | c1ccc(-c2ccc(C(c3ccccc3)n3ccnc3)cc2)cc1 (stereo not drawn) [Bifonazole] (20 µM) | 1.27 | 1.08 | 1.02 | 0.817 | 0.99 (inactive) | 0.923 (inactive) | 0.82 (inactive) | 1.04 (inactive) | 1.01 (inactive) | 0.981 (inactive) | 1 (inactive) | 0.927 (inactive)
2 | CC(C)NCC(O)c1ccc2ccccc2c1 (stereo not drawn) [Pronethalol hydrochloride] (20 µM) | 1.12 | 1.01 | 0.993 | 0.98 | 0.97 (inactive) | 0.978 (inactive) | 1.04 (inactive) | 1.01 (inactive) | 0.986 (inactive) | 0.994 (inactive) | 0.982 (inactive) | 1.05 (inactive)
3 | O=C(NCCNCC(O)COc1ccc(O)cc1)N1CCOCC1 (stereo not drawn) [Xamoterol hemifumarate] (20 µM) | 1.1 | 0.989 | 0.983 | 1 | 1.06 (inactive) | 0.992 (inactive) | 0.889 (inactive) | 1.03 (inactive) | 1.03 (inactive) | 1 (inactive) | 0.986 (inactive) | 0.868 (inactive)
4 | NC[C@H]1O[C@H](O[C@H]2[C@H](O)[C@@H](O[C@H]3O[C@H](CO)[C@@H](O)[C@H](N)[C@H]3O)[C@H](N)C[C@@H]2N)[C@H](N)[C@@H](O)[C@@H]1O [Kanamycin B] (20 µM) | 1.05 | 0.89 | 0.765 | 0.976 | 0.723 (active) | 0.998 (inactive) | 0.923 (inactive) | 0.882 (inactive) | 1 (inactive) | 1.08 (inactive) | 0.978 (inactive) | 0.945 (inactive)
5 | N[C@@H]1CCCCN(c2c(F)cc3c(=O)c(C(=O)O)cn(C4CC4)c3c2Cl)C1 [Besifloxacin hydrochloride] (20 µM) | 0.0111 | 0.0312 | 0.191 | 0.266 | 0.189 (active) | 0.0464 (active) | 0.149 (active) | 0.814 (inactive) | 1.08 (inactive) | 0.267 (active) | 0.988 (inactive) | 0.166 (active)
6 | C=C1CC[C@H](O)C/C1=C/C=C1\CCC[C@]2(C)[C@@H]([C@H](C)CCCC(C)C)CC[C@@H]12 [Cholecalciferol] (20 µM) | 0.913 | 0.971 | 0.962 | 1.05 | 1.08 (inactive) | 0.975 (inactive) | 1.03 (inactive) | 0.96 (inactive) | 1.01 (inactive) | 0.984 (inactive) | 1.07 (inactive) | 1.13 (inactive)
7 | CSc1ccc2c(c1)N(CCC1CCCCN1C)c1ccccc1S2 (stereo not drawn) [Thioridazine hydrochloride] (20 µM) | 1.15 | 1.03 | 1.01 | 1.25 | 0.936 (inactive) | 1.12 (inactive) | 0.808 (inactive) | 1.04 (inactive) | 0.948 (inactive) | 1.1 (inactive) | 1.02 (inactive) | 0.941 (inactive)
8 | CCCNC(C)C(=O)Nc1c(C)csc1C(=O)OC (stereo not drawn) [Articaine hydrochloride] (20 µM) | 0.923 | 1.08 | 1.03 | 1.12 | 0.917 (inactive) | 1.06 (inactive) | 1.06 (inactive) | 0.985 (inactive) | 0.992 (inactive) | 0.966 (inactive) | 1.01 (inactive) | 1.09 (inactive)
9 | CN(C)CCOC(=O)C(c1ccccc1)C1(O)CCCC1 (stereo not drawn) [Cyclopentolate hydrochloride] (20 µM) | 0.823 | 1.04 | 1.04 | 0.93 | 0.982 (inactive) | 1.01 (inactive) | 1.02 (inactive) | 1.04 (inactive) | 0.987 (inactive) | 0.977 (inactive) | 0.99 (inactive) | 1.05 (inactive)
10 | CCOc1ccccc1OCCN[C@H](C)Cc1ccc(OC)c(S(N)(=O)=O)c1 [(R)-Tamsulosin hydrochloride] (20 µM) | 0.839 | 0.964 | 1.03 | 1.01 | 0.94 (inactive) | 0.98 (inactive) | 1.02 (inactive) | 1 (inactive) | 1.01 (inactive) | 1.01 (inactive) | 1 (inactive) | 0.976 (inactive)
11 | CNCc1cc(-c2ccccc2F)n(S(=O)(=O)c2cccnc2)c1 [Vonoprazan] (20 µM) | 1.08 | 0.967 | 0.975 | 1.04 | 1.04 (inactive) | 1 (inactive) | 1.02 (inactive) | 0.503 (inactive) | 1 (inactive) | 0.483 (inactive) | 0.982 (inactive) | 0.999 (inactive)
12 | Cn1nnc2c(C(N)=O)ncn2c1=O [Temozolomide] (20 µM) | 1.09 | 0.982 | 0.992 | 1.23 | 0.956 (inactive) | 0.977 (inactive) | 1.02 (inactive) | 1 (inactive) | 0.989 (inactive) | 1.02 (inactive) | 0.998 (inactive) | 1.01 (inactive)
13 | CC[C@@H](CO)NCCN[C@@H](CC)CO [Ethambutol dihydrochloride] (20 µM) | 0.97 | 1.02 | 1.01 | 0.965 | 0.958 (inactive) | 0.996 (inactive) | 1.04 (inactive) | 1.05 (inactive) | 0.987 (inactive) | 0.954 (inactive) | 1.01 (inactive) | 1.09 (inactive)
14 | CCOC(=O)C(C)(C)Oc1ccc(Cl)cc1 [Clofibrate] (20 µM) | 1.24 | 1.23 | 1.03 | 0.977 | 1.07 (inactive) | 1.04 (inactive) | 1 (inactive) | 1.18 (inactive) | 1.03 (inactive) | 0.919 (inactive) | 0.996 (inactive) | 0.97 (inactive)
15 | Cc1ccc(S(=O)(=O)NC(=O)NN2CCCCCC2)cc1 [Tolazamide] (20 µM) | 0.935 | 1.09 | 1.04 | 1.19 | 0.975 (inactive) | 1.02 (inactive) | 1.14 (inactive) | 1.05 (inactive) | 0.974 (inactive) | 1.02 (inactive) | 1.02 (inactive) | 1.18 (inactive)
16 | Nc1nc(N)nc(-c2cc(Cl)ccc2Cl)n1 [Irsogladine maleate] (20 µM) | 1.07 | 1.02 | 0.961 | 1.02 | 0.989 (inactive) | 0.978 (inactive) | 0.959 (inactive) | 1.04 (inactive) | 0.998 (inactive) | 1.06 (inactive) | 0.997 (inactive) | 0.921 (inactive)
17 | COc1ccc(C(=O)NCc2cccnc2)cc1C(=O)NCc1cccnc1 [Picotamide monohydrate] (20 µM) | 0.983 | 0.972 | 0.998 | 0.842 | 1.07 (inactive) | 1.06 (inactive) | 0.926 (inactive) | 0.989 (inactive) | 1.05 (inactive) | 0.962 (inactive) | 1.02 (inactive) | 0.866 (inactive)
18 | COC(=O)C1=C(C)NC(C)=C(C(=O)OC(C)C)C1c1cccc2nonc12 (stereo not drawn) [Isradipine] (20 µM) | 0.941 | 1.06 | 0.997 | 1.22 | 1.09 (inactive) | 0.944 (inactive) | 1.03 (inactive) | 1.04 (inactive) | 1.01 (inactive) | 0.991 (inactive) | 1 (inactive) | 1.01 (inactive)
19 | CC(CN(C)C)CN1c2ccccc2Sc2ccccc21 (stereo not drawn) [Trimeprazine tartrate] (20 µM) | 1.23 | 1.01 | 1.07 | 0.937 | 0.989 (inactive) | 1.08 (inactive) | 0.804 (inactive) | 0.885 (inactive) | 1 (inactive) | 1.02 (inactive) | 1.01 (inactive) | 0.818 (inactive)
20 | C[C@H](CC[C@@H](O[C@@H]1O[C@H](CO[C@@H]2O[C@H](CO)[C@@H](O)[C@H](O)[C@H]2O)[C@@H](O)[C@H](O)[C@H]1O[C@@H]1O[C@H](CO)[C@@H](O)[C@H](O)[C@H]1O)C(C)(C)O)[C@H]1CC[C@@]2(C)[C@@H]3CC=C4[C@@H](CC[C@H](O[C@@H]5O[C@H](CO[C@@H]6O[C@H](CO)[C@@H](O)[C@H](O)[C@H]6O)[C@@H](O)[C@H](O)[C@H]5O)C4(C)C)[C@]3(C)[C@H](O)C[C@]12C [Mogroside V] (50 µM) | 0.958 | 0.906 | 1 | 1.22 | 1.03 (inactive) | 1.12 (inactive) | 0.979 (inactive) | 0.939 (inactive) | 1 (inactive) | 1.11 (inactive) | 1.02 (inactive) | 0.964 (inactive)
21 | Cc1[nH]c(=O)c(C#N)cc1-c1ccncc1 [Milrinone] (20 µM) | 1.08 | 1.05 | 0.987 | 0.92 | 1.09 (inactive) | 0.997 (inactive) | 1.03 (inactive) | 1.02 (inactive) | 1.07 (inactive) | 0.924 (inactive) | 1.03 (inactive) | 0.996 (inactive)
22 | CCCCc1oc2ccc(NS(C)(=O)=O)cc2c1C(=O)c1ccc(OCCCN(CCCC)CCCC)cc1 [Dronedarone hydrochloride] (20 µM) | 0.948 | 1.09 | 1.02 | 0.895 | 0.99 (inactive) | 0.925 (inactive) | 0.8 (inactive) | 1.16 (inactive) | 1 (inactive) | 0.996 (inactive) | 1.01 (inactive) | 0.957 (inactive)
23 | CC(=O)OC(C)OC(=O)C(C)c1ccc(-c2ccccc2)c(F)c1 (stereo not drawn) [Flurbiprofen axetil] (20 µM) | 1.11 | 1.03 | 0.976 | 0.996 | 1.01 (inactive) | 1.04 (inactive) | 1.07 (inactive) | 1.04 (inactive) | 1 (inactive) | 1.07 (inactive) | 0.987 (inactive) | 1.04 (inactive)
24 | CCCCCCCCCCCCCCCC[N+](C)(C)CCN(Cc1ccc(OC)cc1)c1ncccn1 [Thonzonium bromide] (20 µM) | 0.856 | 1.04 | 1.02 | 1 | 1.04 (inactive) | 0.673 (active) | 0.742 (active) | 1.06 (inactive) | 1 (inactive) | 0.984 (inactive) | 0.995 (inactive) | 0.782 (inactive)
